Reference: ChEMBL document CHEMBL1961873, “Compounds: GSK PKIS; Assays: Nanosyn kinase panel” (2012)

Assays:
[1] = target: Leukocyte tyrosine kinase receptor (Homo sapiens) (UniProt P29376); conditions: at 1 µM;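 further: each value is the mean inhibition of LTK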
[2] = target: Tyrosine-protein kinase Lyn (Homo sapiens) (UniProt P07948); conditions: at 0.1 µM
[3] = target: Tyrosine-protein kinase Lyn (Homo sapiens) (UniProt P07948); conditions: at 1 µM
[4] = target: Tyrosine-protein kinase Lyn (Homo sapiens) (UniProt P07948); conditions: at 0.1 µM; remark: listed apart in the source
[5] = target: Tyrosine-protein kinase Lyn (Homo sapiens) (UniProt P07948); conditions: at 1 µM; remark: listed apart in the source
[6] = target: T1, Tyrosine-protein kinase Mer (Homo sapiens) (UniProt Q12866); conditions: at 0.1 µM
T1 sequence (whole entry): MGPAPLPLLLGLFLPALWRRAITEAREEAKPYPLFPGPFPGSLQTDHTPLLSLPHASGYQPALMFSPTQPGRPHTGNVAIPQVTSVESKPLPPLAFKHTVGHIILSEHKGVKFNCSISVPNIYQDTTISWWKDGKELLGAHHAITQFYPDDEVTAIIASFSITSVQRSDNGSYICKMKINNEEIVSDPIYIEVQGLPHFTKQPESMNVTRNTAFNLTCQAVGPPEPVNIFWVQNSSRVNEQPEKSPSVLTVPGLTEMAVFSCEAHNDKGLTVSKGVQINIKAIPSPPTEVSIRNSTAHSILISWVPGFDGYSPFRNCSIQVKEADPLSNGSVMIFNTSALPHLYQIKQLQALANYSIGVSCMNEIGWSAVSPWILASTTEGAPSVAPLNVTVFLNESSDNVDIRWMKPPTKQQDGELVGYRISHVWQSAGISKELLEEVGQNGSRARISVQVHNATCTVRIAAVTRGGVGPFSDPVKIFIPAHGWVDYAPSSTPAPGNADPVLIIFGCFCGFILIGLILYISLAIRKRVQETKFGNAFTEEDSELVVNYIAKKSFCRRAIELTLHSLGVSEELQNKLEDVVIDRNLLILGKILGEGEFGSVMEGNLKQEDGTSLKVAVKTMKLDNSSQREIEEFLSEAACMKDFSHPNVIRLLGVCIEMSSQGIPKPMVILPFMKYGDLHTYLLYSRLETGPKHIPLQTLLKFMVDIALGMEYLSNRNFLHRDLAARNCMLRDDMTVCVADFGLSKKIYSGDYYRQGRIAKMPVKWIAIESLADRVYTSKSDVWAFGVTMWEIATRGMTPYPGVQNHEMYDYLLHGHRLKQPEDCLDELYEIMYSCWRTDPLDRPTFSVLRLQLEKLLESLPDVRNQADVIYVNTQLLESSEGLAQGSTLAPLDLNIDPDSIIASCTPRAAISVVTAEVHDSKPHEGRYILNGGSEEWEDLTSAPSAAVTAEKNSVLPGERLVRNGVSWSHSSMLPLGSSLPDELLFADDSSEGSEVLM

[7] = target: T1, Tyrosine-protein kinase Mer (Homo sapiens); conditions: at 1 µM
[8] = target: Hepatocyte growth factor receptor (Homo sapiens) (UniProt P08581); conditions: at 0.1 µM
Hepatocyte growth factor receptor (Homo sapiens), sequence (P08581 whole entry): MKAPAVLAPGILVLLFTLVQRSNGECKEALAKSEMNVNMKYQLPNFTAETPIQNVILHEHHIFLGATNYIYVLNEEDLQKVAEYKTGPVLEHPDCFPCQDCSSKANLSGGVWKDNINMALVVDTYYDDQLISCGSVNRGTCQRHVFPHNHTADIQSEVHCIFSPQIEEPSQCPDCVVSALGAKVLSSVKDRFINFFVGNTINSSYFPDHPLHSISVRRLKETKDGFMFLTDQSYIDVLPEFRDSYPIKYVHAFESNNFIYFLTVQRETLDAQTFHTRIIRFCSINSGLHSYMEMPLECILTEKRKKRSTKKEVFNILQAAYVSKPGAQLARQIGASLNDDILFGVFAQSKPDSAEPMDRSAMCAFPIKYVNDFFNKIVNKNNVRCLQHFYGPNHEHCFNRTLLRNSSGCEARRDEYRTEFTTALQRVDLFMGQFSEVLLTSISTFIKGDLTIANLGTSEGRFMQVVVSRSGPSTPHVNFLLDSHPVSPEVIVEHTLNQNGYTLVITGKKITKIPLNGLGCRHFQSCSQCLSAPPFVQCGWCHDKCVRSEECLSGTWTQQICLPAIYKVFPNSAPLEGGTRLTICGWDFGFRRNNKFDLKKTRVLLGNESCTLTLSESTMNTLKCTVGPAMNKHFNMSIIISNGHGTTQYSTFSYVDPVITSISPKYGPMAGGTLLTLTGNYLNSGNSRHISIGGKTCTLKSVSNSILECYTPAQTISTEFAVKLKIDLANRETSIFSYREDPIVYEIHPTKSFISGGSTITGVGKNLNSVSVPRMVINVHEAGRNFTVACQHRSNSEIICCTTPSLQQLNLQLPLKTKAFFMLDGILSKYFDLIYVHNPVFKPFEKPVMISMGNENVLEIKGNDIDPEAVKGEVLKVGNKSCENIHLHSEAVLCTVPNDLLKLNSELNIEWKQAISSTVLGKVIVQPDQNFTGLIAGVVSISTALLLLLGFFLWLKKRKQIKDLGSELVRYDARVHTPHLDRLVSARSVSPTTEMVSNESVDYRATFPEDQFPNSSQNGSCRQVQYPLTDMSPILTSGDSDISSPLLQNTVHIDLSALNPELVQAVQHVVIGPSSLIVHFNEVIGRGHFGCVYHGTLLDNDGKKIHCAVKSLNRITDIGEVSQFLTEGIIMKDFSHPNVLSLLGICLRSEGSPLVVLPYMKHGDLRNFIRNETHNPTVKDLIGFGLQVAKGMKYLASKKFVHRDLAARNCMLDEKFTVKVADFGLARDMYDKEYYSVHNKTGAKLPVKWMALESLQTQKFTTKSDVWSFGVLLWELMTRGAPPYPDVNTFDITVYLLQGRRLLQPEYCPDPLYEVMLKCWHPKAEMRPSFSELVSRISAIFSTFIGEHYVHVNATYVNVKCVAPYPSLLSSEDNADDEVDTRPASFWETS

[9] = target: Hepatocyte growth factor receptor (Homo sapiens) (UniProt P08581); conditions: at 1 µM
[10] = target: T2, Muscle, skeletal receptor tyrosine-protein kinase (Homo sapiens) (UniProt O15146); conditions: at 0.1 µM
T2 sequence (whole entry): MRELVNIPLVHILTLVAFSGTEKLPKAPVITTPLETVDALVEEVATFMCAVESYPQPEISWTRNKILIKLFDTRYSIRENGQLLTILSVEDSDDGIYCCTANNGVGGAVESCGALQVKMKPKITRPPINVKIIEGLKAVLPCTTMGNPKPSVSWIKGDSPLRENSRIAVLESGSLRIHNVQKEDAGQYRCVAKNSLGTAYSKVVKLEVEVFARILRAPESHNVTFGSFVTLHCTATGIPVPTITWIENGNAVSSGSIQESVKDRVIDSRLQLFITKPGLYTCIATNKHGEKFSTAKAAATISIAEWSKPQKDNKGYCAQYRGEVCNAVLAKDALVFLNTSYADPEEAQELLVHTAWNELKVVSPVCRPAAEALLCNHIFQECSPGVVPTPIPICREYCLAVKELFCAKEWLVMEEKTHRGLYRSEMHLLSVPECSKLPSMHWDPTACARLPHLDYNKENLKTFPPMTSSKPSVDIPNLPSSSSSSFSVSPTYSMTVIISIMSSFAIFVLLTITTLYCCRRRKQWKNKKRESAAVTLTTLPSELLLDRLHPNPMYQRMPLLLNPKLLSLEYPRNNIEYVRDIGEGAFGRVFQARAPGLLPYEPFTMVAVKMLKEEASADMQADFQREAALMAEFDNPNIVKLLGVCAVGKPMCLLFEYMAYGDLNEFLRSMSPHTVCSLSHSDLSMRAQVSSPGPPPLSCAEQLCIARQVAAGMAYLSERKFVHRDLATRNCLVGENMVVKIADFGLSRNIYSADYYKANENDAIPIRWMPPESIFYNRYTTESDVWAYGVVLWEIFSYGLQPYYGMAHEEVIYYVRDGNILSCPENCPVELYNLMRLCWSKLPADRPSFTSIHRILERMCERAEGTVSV

[11] = target: T2, Muscle, skeletal receptor tyrosine-protein kinase (Homo sapiens); conditions: at 1 µM
[12] = target: Platelet-derived growth factor receptor alpha (Homo sapiens) (UniProt P16234); conditions: at 0.1 µM
Platelet-derived growth factor receptor alpha (Homo sapiens), sequence (P16234 whole entry): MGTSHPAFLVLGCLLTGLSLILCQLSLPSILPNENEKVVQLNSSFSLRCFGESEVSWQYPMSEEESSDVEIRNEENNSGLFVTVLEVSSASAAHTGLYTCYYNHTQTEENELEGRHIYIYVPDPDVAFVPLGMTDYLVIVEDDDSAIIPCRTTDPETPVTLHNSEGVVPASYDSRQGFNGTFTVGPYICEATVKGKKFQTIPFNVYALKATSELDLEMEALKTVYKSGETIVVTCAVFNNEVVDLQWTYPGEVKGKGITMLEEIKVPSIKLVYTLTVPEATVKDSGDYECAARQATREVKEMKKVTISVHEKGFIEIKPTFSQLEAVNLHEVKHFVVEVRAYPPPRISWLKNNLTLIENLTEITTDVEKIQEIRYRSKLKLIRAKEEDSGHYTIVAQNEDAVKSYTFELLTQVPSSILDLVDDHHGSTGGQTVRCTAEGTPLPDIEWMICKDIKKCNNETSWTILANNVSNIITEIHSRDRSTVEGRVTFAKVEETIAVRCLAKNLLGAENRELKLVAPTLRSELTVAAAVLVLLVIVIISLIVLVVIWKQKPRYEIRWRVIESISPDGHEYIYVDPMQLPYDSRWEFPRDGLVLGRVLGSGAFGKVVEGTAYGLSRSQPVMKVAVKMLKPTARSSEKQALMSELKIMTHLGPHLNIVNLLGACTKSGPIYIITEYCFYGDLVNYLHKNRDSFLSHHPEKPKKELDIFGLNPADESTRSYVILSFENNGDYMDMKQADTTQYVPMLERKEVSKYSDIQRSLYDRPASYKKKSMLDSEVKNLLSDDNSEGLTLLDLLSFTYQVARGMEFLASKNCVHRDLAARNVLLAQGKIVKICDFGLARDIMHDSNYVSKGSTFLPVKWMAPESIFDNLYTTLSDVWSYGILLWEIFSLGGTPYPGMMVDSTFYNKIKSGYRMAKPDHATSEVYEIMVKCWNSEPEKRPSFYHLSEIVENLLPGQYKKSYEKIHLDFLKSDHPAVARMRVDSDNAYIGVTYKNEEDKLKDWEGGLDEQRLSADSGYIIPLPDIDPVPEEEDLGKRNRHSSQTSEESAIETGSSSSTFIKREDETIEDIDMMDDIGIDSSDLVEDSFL

[13] = target: Platelet-derived growth factor receptor alpha (Homo sapiens) (UniProt P16234); conditions: at 1 µM
[14] = system: Platelet-derived growth factor receptor alpha (Homo sapiens), P16234 [D842V]; conditions: at 0.1 µM
[15] = system: Platelet-derived growth factor receptor alpha (Homo sapiens), P16234 [D842V]; conditions: at 1 µM
[16] = system: Platelet-derived growth factor receptor alpha (Homo sapiens), P16234 [T674I]; conditions: at 0.1 µM
[17] = system: Platelet-derived growth factor receptor alpha (Homo sapiens), P16234 [T674I]; conditions: at 1 µM
[18] = system: Platelet-derived growth factor receptor alpha (Homo sapiens), P16234 [V561D]; conditions: at 0.1 µM
[19] = system: Platelet-derived growth factor receptor alpha (Homo sapiens), P16234 [V561D]; conditions: at 1 µM
[20] = target: Platelet-derived growth factor receptor beta (Homo sapiens) (UniProt P09619); conditions: at 0.1 µM;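 further: reported value is the mean percent inhibition of the kinase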
Platelet-derived growth factor receptor beta (Homo sapiens), sequence (P09619 whole entry): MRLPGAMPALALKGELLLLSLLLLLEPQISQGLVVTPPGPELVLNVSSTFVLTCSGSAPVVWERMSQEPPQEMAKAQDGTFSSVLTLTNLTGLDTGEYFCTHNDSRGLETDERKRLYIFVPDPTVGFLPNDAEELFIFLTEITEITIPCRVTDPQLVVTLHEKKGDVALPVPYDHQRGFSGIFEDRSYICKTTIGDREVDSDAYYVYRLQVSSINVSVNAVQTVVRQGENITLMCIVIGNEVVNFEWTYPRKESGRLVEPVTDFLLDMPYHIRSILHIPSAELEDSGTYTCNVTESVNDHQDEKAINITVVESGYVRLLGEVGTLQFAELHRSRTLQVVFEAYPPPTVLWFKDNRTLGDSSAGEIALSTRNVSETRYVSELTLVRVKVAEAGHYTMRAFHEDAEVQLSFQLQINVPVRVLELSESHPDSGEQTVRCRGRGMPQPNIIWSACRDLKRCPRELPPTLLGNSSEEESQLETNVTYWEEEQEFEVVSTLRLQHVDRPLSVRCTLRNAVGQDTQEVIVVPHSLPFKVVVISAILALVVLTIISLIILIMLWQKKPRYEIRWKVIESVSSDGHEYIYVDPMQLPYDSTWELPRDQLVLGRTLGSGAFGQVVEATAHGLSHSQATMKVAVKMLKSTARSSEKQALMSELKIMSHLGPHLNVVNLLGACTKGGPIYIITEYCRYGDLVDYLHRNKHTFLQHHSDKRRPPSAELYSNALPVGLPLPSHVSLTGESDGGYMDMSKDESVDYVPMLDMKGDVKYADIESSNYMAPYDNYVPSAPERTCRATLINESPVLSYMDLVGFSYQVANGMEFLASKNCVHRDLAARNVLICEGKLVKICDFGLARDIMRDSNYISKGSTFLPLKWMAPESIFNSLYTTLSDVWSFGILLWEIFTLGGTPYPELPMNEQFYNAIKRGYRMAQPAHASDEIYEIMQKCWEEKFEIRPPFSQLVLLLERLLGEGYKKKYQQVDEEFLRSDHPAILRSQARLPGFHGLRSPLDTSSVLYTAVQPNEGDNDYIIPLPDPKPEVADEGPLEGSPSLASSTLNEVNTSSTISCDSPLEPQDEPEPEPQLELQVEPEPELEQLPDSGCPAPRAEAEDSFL

Tyrosine-protein kinase Lyn (Homo sapiens), sequence (P07948 2-512 limits assumed): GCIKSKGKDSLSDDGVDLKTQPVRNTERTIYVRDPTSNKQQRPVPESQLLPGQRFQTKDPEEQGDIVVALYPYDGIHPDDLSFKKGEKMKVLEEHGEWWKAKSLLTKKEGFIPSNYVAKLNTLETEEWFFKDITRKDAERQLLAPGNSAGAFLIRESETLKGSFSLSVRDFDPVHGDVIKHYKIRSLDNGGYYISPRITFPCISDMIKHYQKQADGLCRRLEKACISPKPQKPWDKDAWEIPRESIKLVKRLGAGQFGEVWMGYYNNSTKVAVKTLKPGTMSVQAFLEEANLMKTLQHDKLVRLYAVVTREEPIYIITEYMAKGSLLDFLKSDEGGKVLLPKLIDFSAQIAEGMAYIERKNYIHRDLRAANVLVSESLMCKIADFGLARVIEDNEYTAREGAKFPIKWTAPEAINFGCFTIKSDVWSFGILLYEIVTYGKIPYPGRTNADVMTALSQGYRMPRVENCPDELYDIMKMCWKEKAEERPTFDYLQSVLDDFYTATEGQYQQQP
Leukocyte tyrosine kinase receptor (Homo sapiens), sequence (P29376 whole entry): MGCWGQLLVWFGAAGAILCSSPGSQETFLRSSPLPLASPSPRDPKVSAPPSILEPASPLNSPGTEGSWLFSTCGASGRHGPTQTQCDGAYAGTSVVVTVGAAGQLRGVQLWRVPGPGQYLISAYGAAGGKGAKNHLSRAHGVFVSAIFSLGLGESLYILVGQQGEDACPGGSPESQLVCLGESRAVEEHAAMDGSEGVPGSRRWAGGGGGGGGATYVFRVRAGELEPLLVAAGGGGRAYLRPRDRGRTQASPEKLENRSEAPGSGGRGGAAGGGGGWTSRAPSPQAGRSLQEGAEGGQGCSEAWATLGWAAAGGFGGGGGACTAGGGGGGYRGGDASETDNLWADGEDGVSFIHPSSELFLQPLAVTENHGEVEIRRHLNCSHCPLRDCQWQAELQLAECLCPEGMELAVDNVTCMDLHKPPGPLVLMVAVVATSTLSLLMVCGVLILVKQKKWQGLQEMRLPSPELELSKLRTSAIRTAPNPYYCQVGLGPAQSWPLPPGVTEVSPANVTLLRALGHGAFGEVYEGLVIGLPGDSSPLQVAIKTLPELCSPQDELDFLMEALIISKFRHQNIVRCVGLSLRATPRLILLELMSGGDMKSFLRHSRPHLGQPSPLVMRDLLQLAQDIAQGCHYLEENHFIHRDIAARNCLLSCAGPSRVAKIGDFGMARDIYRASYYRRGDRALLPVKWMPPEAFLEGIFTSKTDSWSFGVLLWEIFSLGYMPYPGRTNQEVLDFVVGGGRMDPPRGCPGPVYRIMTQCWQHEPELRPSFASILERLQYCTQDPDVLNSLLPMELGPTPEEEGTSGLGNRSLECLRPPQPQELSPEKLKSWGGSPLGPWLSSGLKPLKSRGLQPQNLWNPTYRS

SMILES	inhibition [1] [%]	inhibition [2] [%]	inhibition [3] [%]	inhibition [4] [%]	inhibition [5] [%]	inhibition [6] [%]	inhibition [7] [%]	inhibition [8] [%]	inhibition [9] [%]	inhibition [10] [%]	inhibition [11] [%]	inhibition [12] [%]	inhibition [13] [%]	inhibition [14] [%]	inhibition [15] [%]	inhibition [16] [%]	inhibition [17] [%]	inhibition [18] [%]	inhibition [19] [%]	inhibition [20] [%]
COc1cc2c(cc1Nc1nc(Nc3ccsc3C(N)=O)c3cc[nH]c3n1)N(C(=O)CN(C)C)CCC2	94.9	3.9	5.94	2.54	2.25	1.81	6.9	6.76	7.29	3.98	28.6	11.4	26.1	2.44	3.25	1.93	2.94	3.24	13.9	10.4
CCn1c(-c2nonc2N)nc2c(C#CC(C)(C)O)ncc(OCC3CCNCC3)c21	5.07	3.39	7.23	1.8	5.79	1.17	1.7	1.64	2.5	4.04	3.71	9.32	28.6	4.23	34.4	7.44	29.9	5.4	16.6	12.1
Fc1ccc(-c2ncn(C3CCNCC3)c2-c2ccnc(Oc3ccccc3)n2)cc1	1.61	2.38	2.64	0.89	1.56	0.77	6.11	5.19	0.34	1.71	-0.77	5.35	9.51	2.07	4	1.52	5.42	2.95	5.32	3.81
